FUS suppressor: FUS proteinopathy suppression in yeast; 390,000 tested, 0.24% active; S. cerevisiae FUS-expressing, growth rescue, OD600, 24 h; Potency, µM (highest dose often 76.6 µM), usual class: activators;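 note: plate controls were DMSO vehicle for no effect and reference control for full effect; nearly all actives have a fitted effect of over 55% in size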
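Cultures pregrown in 2.5% raffinose medium are shifted to minimal medium containing 2% galactose to express toxic FUS. Compounds are tested at several concentrations. After 24hr at 30C, growth is quantified at 600 nm absorbance.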
Abeta yeast res: restores growth of yeast expressing A-beta42 peptide; yeast expressing A-beta42, growth rescue, OD600, 48 h; response scale: 0% DMSO, 100% iron-clioquinol control; Potency, µM (highest dose often 46.1 µM), most hits filed as activators; 410,000 tested, 0.063% active; note: nearly all actives have a fitted effect of over 55% in size
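Yeast A-beta toxicity model in growth medium with pinned compounds, 48 h at 30 C; growth read as absorbance at 600 nm. Normalized to FeCl3/clioquinol equimolar mix (positive) and DMSO (negative).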
aSyn yeast inh: alpha-synuclein toxicity inhibition in yeast; Potency, µM (series often up to 46.1 µM), for inactives: top-dose growth rescue (activation), actives largely listed as activators; Yeast expressing alpha-synuclein, growth rescue, BacTiter-Glo, 24 h; AID 652106; 370,000 tested, 0.14% active; note: % of control where 0% means no effect; nearly all actives have a fitted effect of over 65% in size
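Readout is rescue of growth in alpha-synuclein-expressing yeast, so inhibitors of toxicity appear as activators. Growth after 24 hr at 30 deg C in galactose medium is quantified by luminescence.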
TDP-43 yeast inh: rescues yeast growth from TDP-43 toxicity. 410,000 tested, 1.8% active. Potency, µM (highest dose often 46.1 µM), inactives show at the top dose growth rescue (activation), actives largely listed as activators. TDP-43 expressing yeast growth rescue, BacTiter-Glo, 24 h; note: % of control where 0% means no effect; nearly all actives have a fitted effect of over 50% in size
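In this qHTS, compounds that restore growth of yeast expressing TDP-43 appear as activators. Cells (OD600=0.02, galactose medium, raffinose-pregrown) are incubated with compound 24 hr at 30 deg C and growth is quantified by BacTiter-Glo.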
Starred values were filed as active, the others as inactive; i = inactive; ? = inconclusive; · = not tested or not shown; ! = repeats disagree; [ ] = another dose, or the depositor's remark. Compounds with a hit are over-represented: about 2.1% of the library has one in this group of screens. Calls come from the whole dose curve; as a rule, active = well fitted curve in the direction sought with a large enough effect; inconclusive = small, poorly fitted or top-dose-only effect, or another doubt; inactive = no such curve, though single readings can be large; an effect the other way counts as inactive or inconclusive. Potency is the fitted concentration of half-maximal effect.

SMILES | FUS suppressor | Abeta yeast res | aSyn yeast inh | TDP-43 yeast inh
COc1cccc(CNC(=O)c2ccc(NC(=O)C3=CSCCO3)cc2)c1 | i | · | 10% | 5%
CCN(c1ccccc1)S(=O)(=O)c1cc(C(=O)OC(C)C(=O)Nc2ccc3c(c2)OCCO3)ccc1C (centres undefined) | 18µM* | · | -2% | -10%
CCN(C(=S)Nc1ccc(C(C)=O)cc1)C1CCCCC1 | i | i | 14% | 22µM*
O=C(NCCc1nc2ccccc2n1CCOc1ccccc1)C1CCCCC1 | · | · | 7% | ·
O=C(Cc1ccccc1)N(Cc1cccnc1)c1nc2c(F)cc(F)cc2s1 | i | i | · | 18µM*
O=C(Nc1ccc(Nc2ccccc2)cc1)C(Cl)(Cl)Cl | · | i | 1% | 35µM*
N#Cc1c[nH]n2c(NC3CCCCC3)c(-c3ccccc3F)nc12 | i | i | · | 20%[9.22 µM]
C=CCN1C(=O)C2(OCCCO2)c2cccc(C)c21 | i | i | 0% | 24%
c1csc(-c2nc3c4ccccc4c4ccccc4c3[nH]2)c1 | i | i | 3% | 20µM*
O=C(NC(=S)NNC(=O)c1cnccn1)c1ccc(F)cc1 | i | i | 11µM* | -7%
CC(=O)N1c2ccccc2Oc2cc3ccccc3cc21 | i | i | 9% | 13µM*
CC(C)CNC(=O)OCc1cn(Cc2ccccc2C(F)(F)F)nn1 | i | · | · | ·
CCCOc1ccc(CCC(=O)O)cc1 | i | i | 1% | 14µM*
Cc1ccc(C(=O)NCC(=O)OCc2csc(-c3ccccc3)n2)cc1 | i | i | -4% | 15%
COc1ccc(C(=O)NC(C)c2cccnc2)cc1S(=O)(=O)N(C)Cc1ccccc1 (centres undefined) | i | i | 4% | 19%
CCSc1nnc(NC(=O)c2ccc3ccccc3n2)s1 | i | i | -11% | -1%
CC(C)(C)S(=O)N1Cc2cc(C(=O)NCc3ccc4c(c3)OCO4)nc(-c3cccc(-c4cc5ccccc5o4)c3)c2[C@@H]1CCO (some centres undefined) | 28µM* | i | -18% | -10%
S=c1[nH]c(-c2ccccc2)cn1/N=C/c1ccccc1Br | i | ? | -19% | ?
COc1ccc(-c2cccc(NS(=O)(=O)c3cc(C)c(Cl)cc3C)c2)nn1 | ? | i | · | 18µM*
O=C(COC(=O)C1CCC1)NCc1ccc(F)cc1 | i | i | -5% | 7%
Cc1ccccc1-c1nc2scc(CCNS(=O)(=O)c3ccccc3)n2n1 | i | i | · | 0%
Cc1cc(SCC(=O)NC(=O)NCc2ccco2)nc2c(C)cccc12 | ? | i | 11µM* | -9%
COc1cc(C(O)c2nc(-c3cc4ccccc4o3)cs2)ccc1F (centres undefined) | i | ? | -17% | 17%
CSc1nc(N2CCOCC2)c2c3c(sc2n1)CCCC3 | ? | i | 9% | 16µM*
Cc1ccc(F)cc1C(=O)N1CCCC(c2cc(C(=O)Nc3ccccc3Cl)no2)C1 (centres undefined) | ? | i | 26% | 35µM*
SMILES | FUS suppressor | Abeta yeast res | aSyn yeast inh | TDP-43 yeast inh
O=c1[nH][nH]c2c1[C@H](CCc1cccc(Cl)c1)O[C@H](CCc1ccccc1)C2 | i | i | -28% | 21%
CCOC(=O)Nc1ccc2c(c1)N(C(=O)CCN(C)C)c1ccccc1S2 | i | i | 13% | 20µM*
C[C@@H]1CN([C@H](C)CO)C(=O)CCCn2nncc2CO[C@@H]1CN(C)S(=O)(=O)c1ccccc1F | i | i | -4% | 16µM*
C=C1C(=O)[C@]23C[C@H]1CCC2[C@]1(C)C(=O)CC[C@@](C)(C(=O)O)C1C[C@@H]3O (some centres undefined) | i | i | 16µM* | 13µM*
COC(=O)c1cc(OC)c(OC)cc1NC(=S)Nc1cccc(C(C)=O)c1 | i | i | -7% | -6%
CCOc1ccc(C2C(C(=O)Nc3ccccc3)=C(C)Nc3nc(-c4ccccc4Cl)nn32)cc1OC (centres undefined) | 32µM* | i | · | 0%
COC(=O)c1ccc2nc(-c3ccc(C)cc3)c(Cc3ccccc3OC)n2c1 | i | i | -5% | -8%
Cc1ccc(Sc2ccc(/C=N/O)cc2[N+](=O)[O-])cc1 | i | i | 1% | ?
Cc1cccc(NC(=O)C2C3C=CC(C4CC34)C2C(=O)O)c1 (centres undefined) | i | i | 9% | ?
COc1ccc(NC(=O)c2cccc3c(-c4cnn(C)c4)coc23)cc1 | i | i | 9% | 13µM*
O=S(=O)(NCCc1csc(-c2cccc(F)c2)n1)c1cc(F)ccc1F | i | ? | · | 2.5µM*
CC(C)(CN1CCCN(CC(C)(C)C(=O)O)C1=O)C(=O)O | i | i | -2% | 24%
Cc1sc2ncnc(N3CCC(C(=O)Nc4cc(S(C)(=O)=O)ccc4Cl)CC3)c2c1C | i | i | 0% | 2%
Oc1ccccc1-c1cc(-c2ccc(F)cc2)n[nH]1 | i | i | -17% | 3.5µM*
COc1ccc(C(=O)/C=C/C(=O)N(Cc2ccccc2)C(C(=O)NC2CCCCC2)c2ccncc2)c(O)c1 (centres undefined) | · | i | 12% | 17%
CS(=O)(=O)c1nc([N+](=O)[O-])nn1CCCc1ccccc1 | i | i | -14% | 18µM*
CCc1ccccc1NS(=O)(=O)c1ccc(-c2coc(C)n2)cc1 | i | i | 0% | 13µM*
Cc1cccc(NS(=O)(=O)c2ccc(C(=O)N3CCN(c4ccccc4O)CC3)cc2)c1C | 32µM* | i | 0% | 15%
Cc1ccc(OCCCC(=O)ON=C(N)c2ccccc2C)cc1 | i | i | 12% | ?
COc1ccc(C2C=C(c3ccccc3)Nc3ncnn32)cc1 (centres undefined) | i | i | 1% | ?
O=S(=O)(Oc1ccccc1)c1ccc(Cl)c(Cl)c1 | i | i | 10% | 16%
CCCCN(C)C(=O)c1ccc2c(c1)N(Cc1ccc(F)cc1)C(=O)c1ccccc1S2(=O)=O | ? | i | · | 19%
CCOC(=O)[C@]12CCCC=C1N(Cc1ccco1)C(=O)[C@H](CC(=O)N1CCC(c3ccccc3)CC1)C2 | i | i | 2% | 14%
C=CCNc1nc(-c2cc3ccccc3o2)cs1 | · | i | -1% | 13µM*
O=C(Oc1cc(Cl)ccc1Cl)c1ccc(N2CCOCC2)c([N+](=O)[O-])c1 | i | 5.6µM* | 2% | ?
SMILES | FUS suppressor | Abeta yeast res | aSyn yeast inh | TDP-43 yeast inh
N/C(=N\OC(=O)c1cccc2ccccc12)c1ccccn1 | i | i | -46% | -42%
Cc1oc(-c2ccccc2F)nc1CSCC(=O)NC1CCC(C)CC1 (centres undefined) | i | i | -3% | -31%
Cc1ccc(C(=O)c2cn(Cc3ccccc3)c3nc(C)ccc3c2=O)cc1 | i | i | · | 11µM*
Fc1cc(Br)ccc1NC(=S)Nc1ccccc1 | · | i | -8% | ?
CC(=O)N1CCc2c(sc3c2c(=O)n(-c2ccccc2Cl)c(=O)n3Cc2cccc(C)c2)C1 | ? | i | · | 35µM*
COc1ccc(OCC(=O)O/N=C(\N)c2ccc(OC)c(OC)c2)cc1 | i | i | 3% | 20%
CCOC(=O)C(C(=O)OCC)C(Nc1cccc(Br)c1)c1ccccc1 (centres undefined) | i | i | 1% | 13µM*
